In publication PMC4336329 (PLoS ONE, 2015):
Among all 310,000 compounds or so, about 14,000 (4.5%) showed an effect of 50% or more. Effects have a minus sign here. The sample as a whole holds a higher share of strong results than the screen did.

biological target: human ether-à-go-go-related gene (hERG) potassium channel (human, UniProt Q12809); experiment: primary screen, population patch clamp on CHO cells stably expressing hERG; higher = less effect of the substance
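Also: peak tail current of the secondary pulse compared with the same well before compound.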

human ether-à-go-go-related gene (hERG) potassium channel, sequence (Q12809 whole entry, looked up): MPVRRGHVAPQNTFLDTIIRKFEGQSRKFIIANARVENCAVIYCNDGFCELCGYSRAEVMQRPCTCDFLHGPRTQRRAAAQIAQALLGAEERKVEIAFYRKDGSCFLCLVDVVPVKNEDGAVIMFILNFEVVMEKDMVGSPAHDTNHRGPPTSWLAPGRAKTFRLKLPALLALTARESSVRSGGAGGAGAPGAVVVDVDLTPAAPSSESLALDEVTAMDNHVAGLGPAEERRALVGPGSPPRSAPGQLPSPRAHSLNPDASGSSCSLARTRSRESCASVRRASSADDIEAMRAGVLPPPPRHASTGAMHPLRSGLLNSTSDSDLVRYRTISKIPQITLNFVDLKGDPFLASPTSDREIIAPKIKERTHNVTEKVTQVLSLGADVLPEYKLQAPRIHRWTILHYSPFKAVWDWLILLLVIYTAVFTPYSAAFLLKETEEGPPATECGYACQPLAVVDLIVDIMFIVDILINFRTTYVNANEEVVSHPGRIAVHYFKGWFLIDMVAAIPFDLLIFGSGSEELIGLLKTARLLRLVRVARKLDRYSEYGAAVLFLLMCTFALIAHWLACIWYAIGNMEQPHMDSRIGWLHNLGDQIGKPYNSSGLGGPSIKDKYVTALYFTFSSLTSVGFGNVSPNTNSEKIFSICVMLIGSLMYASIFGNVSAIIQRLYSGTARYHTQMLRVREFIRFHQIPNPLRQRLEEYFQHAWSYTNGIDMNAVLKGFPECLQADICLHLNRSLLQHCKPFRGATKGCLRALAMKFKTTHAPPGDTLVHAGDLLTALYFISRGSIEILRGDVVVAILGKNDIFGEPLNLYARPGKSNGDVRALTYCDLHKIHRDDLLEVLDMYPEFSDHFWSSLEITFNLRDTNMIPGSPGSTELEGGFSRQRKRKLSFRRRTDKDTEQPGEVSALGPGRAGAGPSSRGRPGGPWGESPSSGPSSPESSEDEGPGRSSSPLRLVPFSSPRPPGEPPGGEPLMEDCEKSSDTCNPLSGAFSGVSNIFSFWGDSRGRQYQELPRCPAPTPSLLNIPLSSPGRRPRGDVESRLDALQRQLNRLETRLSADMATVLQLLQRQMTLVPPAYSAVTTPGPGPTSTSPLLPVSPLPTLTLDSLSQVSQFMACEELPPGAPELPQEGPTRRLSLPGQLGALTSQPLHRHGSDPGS

Structure (SMILES) | hERG current change (%, negative = inhibition) at 10uM [%]
CCc1ccc(OCC(=O)NNC(=O)c2cnccn2)c(Br)c1 | -5.95
CC(=O)N1CC(C)Sc2ccc(S(=O)(=O)NCc3ccc(F)cc3)cc21 (stereo not drawn) | -49.6
Cc1nonc1OCC(C)(COc1nonc1C)NC(=O)c1ccc(Cl)cc1 | -61.1
Cc1ccc(-c2nnc3c4ccccc4c(C)nn23)cc1S(=O)(=O)N1CCN(CCO)CC1 | -32.9
Cn1c(=O)n(-c2ccc(Cl)cc2)c(=O)c2c3c(sc21)COC(C)(C)C3 | 3.68
Cc1cc(C(=O)COC(=O)c2cccnc2Cl)c(C)n1CC1CCCO1 (stereo not drawn) | -20.1
O=C(Nc1ccc(Cl)c(Cl)c1)NC1CCS(=O)(=O)C1 (stereo not drawn) | -8.07
Cc1ccc(/C=C/C(=O)NCC2COc3ccccc3O2)o1 (stereo not drawn) | -18.2
CCOC(=O)OC(C)OC1=C(C(=O)Nc2ccccn2)N(C)S(=O)(=O)c2ccccc21 (stereo not drawn) | 16.1
O=C(c1cc2c(s1)CCC2)N1C(=O)c2ccccc2S1(=O)=O | 12.9
CC(C)(C)c1ccc(C(=O)NCCCNC(=O)c2cccnc2)cc1 | 11.7
CN(C)CCN(C(=O)c1ccc2c(c1)CCCC2)c1nc2cc3c(cc2s1)OCCO3.Cl | 5.76
Cc1cc(O)cc(=O)n1Cc1ccccc1 | 12
O=C(/C=C/c1ccc(S(=O)(=O)N2CCOCC2)cc1)N1CCN(c2ccc(F)cc2)CC1 | -25.6
Cc1cc(C)c(S(=O)(=O)c2cc(F)ccc2C)c(=O)[nH]1 | 18.1
CCOC(=O)CC1(c2ccc(OC)c(OC)c2)C(=O)c2ccccc2C1=O | -1.97
C=CCN(CC=C)C(=O)C(=O)c1ccn(-c2c(C)csc2C(=O)OC)c1 | -70.3
O=C(O)c1ccc(C(=O)O)c(C(=O)c2ccccc2)c1 | 1.72
CCCc1ccc(-c2cc(C(=O)NC3=NCCS3)c3ccccc3n2)cc1 | -2.06
CCOC(=O)/C=C/C(=O)OCc1csc(CC(=O)Nc2ccccc2C)n1 | -1.99
CC(C)c1cc(C(=O)N/N=C/c2cccnc2)cs1 | -31.9
CCCCn1c(CN2CCN(c3ccccc3)CC2)nc2c1c(=O)n(C)c(=O)n2C | -45.7
N#Cc1cc2c(nc1SCC(=O)O)CCCCC2 | 3.05
COc1ccc(CCC(=O)NCCOc2ccc(Cl)cc2)cc1 | -7.98
COc1ccc(NS(=O)(=O)c2cccc(C(=O)NCCCN3CCOCC3)c2)cc1 | 5.96
Cn1c(=O)c2c(nc(SCC(=O)NCC3CCCO3)n2C)n(C)c1=O (stereo not drawn) | 2.28

Structure (SMILES) | hERG current change (%, negative = inhibition) at 10uM [%]
O=[N+]([O-])c1cccc(NC(=S)NCc2ccncc2)c1 | 0.695
CCc1ccccc1NC(=O)CNC(=O)c1cc(C2CC2)nn1-c1ccccc1 | -28.8
O=C(O)C(=O)O.OCCN1CCN(CC(O)COC(c2ccc(F)cc2)c2ccc(F)cc2)CC1 (stereo not drawn) | -61.9
Cc1cc(N2CCN(Cc3nc(-c4ccc(Cl)cc4)oc3C)CC2)cc(C)n1 | -68.8
COc1cccc(NC(C)(C)c2nnnn2-c2c(C)cccc2C)c1 | -63.4
CCOC(=O)C(=O)NN=C(c1ccccc1)c1ccccc1 | 9.79
Nc1nc(COC(=O)C2CC(=O)N(Cc3ccccc3)C2)nc(Nc2ccccc2)n1 (stereo not drawn) | -51.9
COc1cc(OC)c(/C=N/NC(=O)c2ccc(Cn3nc([N+](=O)[O-])cc3C)cc2)c(OC)c1 | -37.1
CCN(C(=O)c1cccs1)c1nc(-c2ccc(OC)cc2)cs1 | 23.1
CCc1ccc(NC(=S)NCc2ccccc2)cc1 | 3.91
CC(NC(=S)Nc1ccc(Cl)cc1)C(c1ccccc1)N1CCOCC1 (stereo not drawn) | -13
O=C(CN1CCN(C(=O)c2ccccc2)CC1)Nc1ccc(Cl)cc1F | -71
COc1cc(C(=O)N/N=C/c2cc([N+](=O)[O-])cs2)cc(OC)c1OC | -8.26
COC(=O)c1ccc(C(=O)NC2CC(C)(C)Cc3c2cnn3-c2ccc(F)cc2)nc1 (stereo not drawn) | -23.4
COc1ccc(CNc2ccc3c(c2)ncn3C)cc1OC | 15.8
Cn1c(=O)cc(OCC(=O)NCCCN2CCN(c3cccc(Cl)c3)CC2)c2ccccc21 | -50.8
O=C(CSc1nc2ccc([N+](=O)[O-])cc2s1)NCC1CCCO1 (stereo not drawn) | -54.4
Cc1ccc(C(=O)N/C(=C/c2ccccc2)C(=O)NC(Cc2ccccc2)C(=O)O)cc1 (stereo not drawn) | 8.07
CCOC(=O)N1CCC(NC(=O)c2cccc3c2C(=O)N(Cc2cccnc2)C3)CC1 | -13.9
COc1ccc(S(=O)(=O)N2CCC(C(=O)N3CCc4ccccc4C3)CC2)cc1OC | -27.4
COc1ccc(CCNC(=O)CNCC2CCCO2)cc1OC.O=C(O)C(=O)O (stereo not drawn) | 14.1
CCS(=O)(=O)c1ccc(O)c(NC(=O)COc2ccc(Br)cc2)c1 | -3.73
COc1ccc(/C=C(\NC(=O)c2ccc(OC)c(OC)c2)C(=O)N2CCN(C)CC2)cc1 | -19.4
Cc1ccc(N=Nc2c(O)n(CN3CCOCC3)c3ccccc23)cc1 | 3.48
CC(C(=O)Nc1cccc([N+](=O)[O-])c1)N1CCN(C/C=C/c2ccccc2)CC1 (stereo not drawn) | -75.6
